PubChem BioAssay (EPA / NIEHS)
Values joined by “and” are separate entries in the source; they are usually repeats but may differ in a detail not shown here. Equal entries are not always repeated. Inconclusive results are not listed. Active and inactive are the calls of the source. Rule for the calls: active = hit-call score of the fitted dose curve at least 0.9, where 1 is the maximum; inconclusive = response in the unintended direction; inactive = score below 0.9.

Target: human Norepinephrine Transporter (NET), SLC6A2 (gene 6530) (UniProt P23975)
Sequence (P23975 whole entry, looked up): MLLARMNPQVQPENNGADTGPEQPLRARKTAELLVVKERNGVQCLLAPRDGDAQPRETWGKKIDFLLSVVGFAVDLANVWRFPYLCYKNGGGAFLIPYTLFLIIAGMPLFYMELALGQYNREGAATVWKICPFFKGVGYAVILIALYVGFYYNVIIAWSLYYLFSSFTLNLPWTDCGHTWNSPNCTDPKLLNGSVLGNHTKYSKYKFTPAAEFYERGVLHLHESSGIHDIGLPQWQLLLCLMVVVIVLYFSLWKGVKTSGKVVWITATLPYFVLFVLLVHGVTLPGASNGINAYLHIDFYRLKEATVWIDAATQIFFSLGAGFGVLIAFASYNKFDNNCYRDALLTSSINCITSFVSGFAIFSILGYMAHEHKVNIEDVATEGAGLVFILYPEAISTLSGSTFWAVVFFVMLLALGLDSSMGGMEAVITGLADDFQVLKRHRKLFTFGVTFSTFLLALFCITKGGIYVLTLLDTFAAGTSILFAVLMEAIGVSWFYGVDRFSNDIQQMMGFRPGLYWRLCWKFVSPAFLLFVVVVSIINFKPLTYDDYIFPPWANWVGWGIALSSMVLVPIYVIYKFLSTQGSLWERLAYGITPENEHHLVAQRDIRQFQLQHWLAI
Test: NVS_TR_hNET: NovaScreen (NVS) Transporter Assay for human Norepinephrine Transporter (NET) (AID 2283377);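 note: cell-free membrane protein extracted from CHO cells expressing human NET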
Description: NVS_TR_hNET is a biochemical, single-readout assay that uses extracted gene-proteins from CHO in a cell-free assay. Measurements were taken 1 hour after chemical dosing in a 96-well plate.NVS_TR_hNET is one of one assay component(s) measured or calculated from the NVS_TR_hNET assay. It is designed to make measurements of radioligand binding, a form of binding reporter, as detected with scintillation counting signals by Filter-based radiodetection technology.Data from the assay component NVS_TR_hNET was analyzed into 1 assay endpoint. This assay endpoint, NVS_TR_hNET, was analyzed in the positive analysis fitting direction relative to DMSO as the negative control and baseline of activity. Using a type of binding reporter, loss-of-signal activity can be used to understand changes in the binding as they relate to the gene SLC6A2. Furthermore, this assay endpoint can be referred to as a primary readout, because the performed assay has only produced 1 assay endpoint. To generalize the intended target to other relatable targets, this assay endpoint is annotated to the transporter intended target family, where the subfamily is neurotransmitter transporter.
Binding assays used specific radioligands (tritiated, iodinated) with non-radioactive competitive displacement ligands in agonist or antagonist protocols (as indicated) and various reference compounds and inhibitors to titrate specific binding to receptors and transporters. Most enzyme assays (CYPs, kinases, phosphatases, proteases, HDACs) used recombinant protein and specific substrates (fluorescence mostly, some colorimetric and radioactive) and inhibitors, followed by a biochemical separation of substrate and product. All assays for the biochemical HTS were initially run in duplicate at a single concentration (10 uM for CYP450 assays and 25 uM for all others). […] Each assay was run with positive and negative controls, and concurrent controls on every plate. The follow-up (secondary) screen tested active chemical-pairs in concentration series, as well as a few additional assays not tested in the primary screen, some selected negative inactives, and several cases re-run in the concentration series for confirmatory purposes.

SMILES	AC50	outcome
CC(C)(C)c1cc(O)ccc1O	13.8 µM (active)	–
CC(=O)[O][Hg][c]1ccccc1	0.212 µM (active)	–
CC(C)(c1ccccc1)c1ccc(O)c(C(C)(C)c2ccccc2)c1	–	inactive
COP(=S)(OC)Oc1ccc(Sc2ccc(OP(=S)(OC)OC)cc2)cc1	1.39 µM (active)	–
Oc1c(I)cc(I)cc1I	25 µM (active)	–
CCN1CCC2(CC1)COc1cc3c(cc12)N(C(=O)c1ccc(-c2ccc(-c4nnc(C)o4)cc2C)cc1)CC3	10.1 µM (active)	–
CCOP(=S)(OCC)SCSP(=S)(OCC)OCC	–	inactive
COc1cc(-c2ccc(N)c(OC)c2)ccc1N	10.3 µM (active) and 7.7 µM (active)	–
Nc1ccc(-c2ccc(N)c(Cl)c2)cc1Cl	3.04 µM (active)	–
CCC(=O)C(CC(C)N(C)C)(c1ccccc1)c1ccccc1 (stereo not drawn)	5.61 µM (active)	–
Nc1cccc2ccccc12	14.8 µM (active)	–
O=C1C2(Cl)C3(Cl)C4(Cl)C(Cl)(Cl)C5(Cl)C3(Cl)C1(Cl)C5(Cl)C24Cl (stereo not drawn)	1.57 µM (active) and 1.82 µM (active) and 869 nM (active)	–
CC(C)(OO)c1ccccc1	–	inactive
CC(C)(C)CC(C)(C)c1ccc(O)cc1	11.7 µM (active)	–
C=C(C)C(=O)[O][Sn]([CH2]CCC)([CH2]CCC)[CH2]CCC	0.376 µM (active)	–
O=C(O)C(F)(F)C(F)(F)C(F)(F)C(F)(F)C(F)(F)C(F)(F)C(F)(F)C(F)(F)C(F)(F)C(F)(F)F	–	inactive
CCOC(=O)Nc1cccc(OC(=O)Nc2ccccc2)c1	3.25 µM (active)	–
Cn1sc(Cl)cc1=O	1.59 µM (active)	–
NC(=S)Nc1ccccc1	15.4 µM (active)	–
Cc1cc(Cl)ccc1O[C@H](C)C(=O)O	–	inactive
Nc1ccc(Cl)cc1C(=O)c1ccccc1	12 µM (active)	–
COP(=S)(OC)Oc1cc(Cl)c(Cl)cc1Cl	–	inactive
O=C(Cl)c1ccc(Cl)cc1	–	inactive
